Measured values from PubChem BioAssay AID633 (Emory University Molecular Libraries Screening Center, 2007).
About 1,100 (1.3%) of roughly 86,000 compounds were called active. The sample as a whole holds a higher share of actives than the screen did. A number with no mark means an inactive call.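 How the source made its calls: active means compounds whose percent inhibition of the receptor-coactivator binding signal exceeds about 50% in the single-dose screen (limit read from the data); inactive means the rest.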

molecular target: Estrogen receptor beta (Homo sapiens) (UniProt Q92731); assay: inhibitors of ERβ-SRC1 coactivator interaction, primary screen, biochemical, TR-FRET, ERβ LBD, SRC-1 peptide (AID 633); conditions: TR-FRET ER-beta LBD / SRC1-Cy5 peptide binding; at 25.6 µM; hits give high values; receptor agonist-loaded with 1 µM estradiol;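 further: 0% = receptor plus peptide wells without compound and 100% = peptide-only wells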
Sequence (Q92731 whole entry, looked up, the tested form may be a part): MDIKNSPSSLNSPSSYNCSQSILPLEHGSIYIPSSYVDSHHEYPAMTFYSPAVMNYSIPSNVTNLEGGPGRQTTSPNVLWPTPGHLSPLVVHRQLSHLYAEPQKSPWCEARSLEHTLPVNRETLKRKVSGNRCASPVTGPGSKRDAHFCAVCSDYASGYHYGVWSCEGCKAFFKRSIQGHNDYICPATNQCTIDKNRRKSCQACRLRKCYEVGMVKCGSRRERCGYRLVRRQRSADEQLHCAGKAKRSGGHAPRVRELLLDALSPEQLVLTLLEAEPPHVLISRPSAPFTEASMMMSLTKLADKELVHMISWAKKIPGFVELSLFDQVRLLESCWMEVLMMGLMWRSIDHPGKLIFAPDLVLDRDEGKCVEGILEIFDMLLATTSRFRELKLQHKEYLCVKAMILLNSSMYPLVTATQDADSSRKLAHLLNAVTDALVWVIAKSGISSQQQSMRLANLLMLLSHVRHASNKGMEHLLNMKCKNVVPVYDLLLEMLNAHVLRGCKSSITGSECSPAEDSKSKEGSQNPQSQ

SMILES	inhibition
CC(C)C(=O)NC(NC(=S)NC1CCS(=O)(=O)C1)C(Cl)(Cl)Cl (stereo unspecified)	14.7%
COc1ccc(-c2cn3ccsc3n2)cc1	68% (active)
Cc1noc(/C=C/c2ccco2)c1S(=O)(=O)N1CCC(C(=O)N2CCc3ccccc32)CC1	-6.43%
COc1ccc(C)cc1S(=O)(=O)Nc1cccc(Cl)c1Cl	-12.3%
CCNC(=O)NC(=O)C(C)OC(=O)c1cc(S(=O)(=O)N2CCCCCC2)ccc1OC (stereo unspecified)	-4.07%
CCN(CC)CC(=O)c1c[nH]c2ccc(OC)cc12	-8.33%
O=C(Nc1nnc(SCc2c(Cl)cccc2Cl)s1)C1CCCO1 (stereo unspecified)	-1.99%
CC(=O)C1=C(C)NC(=O)NC1c1cc(Br)ccc1OCC#N (stereo unspecified)	-0.75%
CCCn1c(=O)c2ccccc2n2c(SCC(=O)/C(C#N)=C(\C)N)nnc12	50.4% [fluorescence artefact?] (active)
CC1CN(S(=O)(=O)c2ccccc2)C(C)CN1S(=O)(=O)c1ccccc1 (stereo unspecified)	1.26%
CCNCCC(=O)N1c2ccccc2Sc2ccc(NC(=O)OCC)cc21	-17.8%
Cc1cc(O)cc(O)c1C(=O)Cc1cnn(-c2ccccc2)c1	-7.76%
O=C(NCc1ccco1)c1cnn2c(C(F)(F)F)cc(-c3ccco3)nc12	5.47%
Cc1ccc(-n2ccc(=O)c(C(=O)O)n2)cc1	-4.61%
O=c1c2ccccc2nnn1CSc1nnnn1-c1ccccc1	-2.64%
Cc1ccc(/C=N/NC(=O)Cn2nc(C)c(Br)c2C)o1	-11.6%
O=C(NCCCCCCNC(=O)NCc1ccco1)NCc1ccco1	-27.9%
CC1=C(C(=O)Nc2ccccc2)C(c2ccco2)C(C#N)=C(SCC(N)=O)N1 (stereo unspecified)	-2.8%
CCCCCCc1cc2cc(-c3nnc(-c4cccc(OC)c4)o3)c(=O)oc2cc1O	1.17%
C=CCn1c(SCc2c(C(=O)OC)sc(N)c2C(=O)OC)nnc1-c1ccc(Cl)cc1	-3.96%
CCOc1cc(N2CCOCC2)c(OCC)cc1NC(=O)COc1cccc2cccnc12	61.6% [fluorescence artefact?] (active)
CC(Oc1ccc(Cl)cc1)c1ccnn1S(C)(=O)=O (stereo unspecified)	-3%
C=CCn1c(=O)c2ccccc2n2c(SCC(=O)N3CCCc4ccccc43)nnc12	-1.59%
Cc1ccc(-n2c(SCC(=O)NCc3ccc4c(c3)OCO4)nnc2-c2cccnc2)c(C)c1	-8.68%
COc1ccc(Cc2nnc(NC(=O)Cc3cccs3)s2)cc1	92% (active)
COCCCn1c(Cc2csc(Nc3cccc(Cl)c3)n2)nnc1SCC(=O)OC1CCCCC1	77.5% (active)
